From PubChem BioAssay AID652054 (National Center for Advancing Translational Sciences (NCATS), 2013)
Among all 360,000 compounds or so, about 9,100 (2.5%) were called active. About 4% were inconclusive and are not listed. Cut-off read from the data, not from the text of the source: active = max response below about -50%; inconclusive = no clear call, values can overlap the other calls; inactive = above that. Only a selection was taken, and actives are over-represented in it overall.

target: D(3) dopamine receptor (Homo sapiens) (UniProt P35462); assay: qHTS of D3 Dopamine Receptor Antagonist: qHTS; conditions: D3R cells, DiscoveRx beta-arrestin luminescence, antagonist mode; stronger effect = lower value
Summary of the method: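 Cells expressing the human receptor were seeded at 1500 cells/well, incubated overnight at 37 degrees C in 5% CO2, then exposed to library compounds with dopamine controls for 90 minutes at 37 degrees C before luminescent detection.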
% is set by controls: 0 for no effect and ±100 for the full control effect.

Chain of D(3) dopamine receptor (Homo sapiens) (P35462 whole entry, looked up): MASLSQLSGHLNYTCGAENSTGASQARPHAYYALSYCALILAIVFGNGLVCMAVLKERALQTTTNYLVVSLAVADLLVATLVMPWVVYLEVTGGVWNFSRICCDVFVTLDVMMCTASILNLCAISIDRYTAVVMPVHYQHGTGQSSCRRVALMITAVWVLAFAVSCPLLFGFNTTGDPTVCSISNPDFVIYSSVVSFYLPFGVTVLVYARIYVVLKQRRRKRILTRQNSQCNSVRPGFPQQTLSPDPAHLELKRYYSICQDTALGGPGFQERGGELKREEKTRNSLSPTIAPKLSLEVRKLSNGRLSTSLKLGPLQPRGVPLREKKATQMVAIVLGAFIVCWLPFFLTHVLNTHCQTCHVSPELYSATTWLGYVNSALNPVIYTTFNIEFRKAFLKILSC

Max response, negative = inhibition, active:
CC1CCC(NC(=O)CNC(=O)c2ccc3ccccc3c2)CC1 (stereo unspecified) -70%
COc1ccc(C(C#N)=C2C=CC(=NO)c3ccccc32)cc1 -54%
CCOC(=O)c1sc(NC(=O)c2cc(S(=O)(=O)N3CCOCC3)ccc2C)nc1C -55.1%
CCc1ccc(OC2(C)CCN(CCOc3ccc(C)cc3)C2)cc1 (stereo unspecified) -75%
COCc1cc(C)nc2sc(C(=O)NC3CCCCC3)c(N)c12 -50.5%
Cc1nnc(SCC(=O)N/N=C/c2cn(-c3ccccc3)nc2-c2ccc(F)cc2)n1-c1ccccc1 -52.1%
CCN(CC)CCNC(=O)c1cc(S(C)(=O)=O)ccc1OC -60.5%
O=C(/C(=C/c1cccc(Cl)c1)c1nc2ccccc2[nH]1)c1ccccc1 -87.4%
NCCCCC(C(=O)O)N(C(=O)OCc1ccccc1)C(=O)OCc1ccccc1 (stereo unspecified) -55.1%
c1ccc(CCC2=NCCn3cccc32)cc1 -55.5%
CCCN(CCC)CCNC(=O)c1cc2c(C)nc3ccccc3c2o1 -52.4%
COc1cc2c(cc1O)C(SC)=NC(C)(C)C2 -89.4%
OCCC1CN(Cc2cccc(O)c2)CCN1CCc1ccccc1 (stereo unspecified) -52.7%
O=C(/C=C/c1ccc(Cl)c([N+](=O)[O-])c1)c1ccc(O)cc1 -79.6%
CC1(Oc2ccc(Cl)cc2)CCN(Cc2csc3ccccc23)C1 (stereo unspecified) -85.5%
COc1ccc2sc(-c3ccccc3OC)c(-c3ccc(OCCN4CCCC4)cc3)c2c1 -83.2%
CCN1CCN(C(c2cccnc2)c2cc(Cl)c3cccnc3c2O)CC1 (stereo unspecified) -91.7%
S=C(Nc1ccc(Br)cc1)NC1CCN(Cc2ccccc2)CC1 -58.1%
CCCN(CC1COc2ccccc2O1)C(=S)Nc1ccc(C)cc1 (stereo unspecified) -53.1%
O=C1C2CCCN2C(=O)N1CCCCN1CCN(c2cccc(C(F)(F)F)c2)CC1 (stereo unspecified) -115%
CCn1c(O)c(N=NC2=NC(=O)CS2)c2cc(C)ccc21 -90.2%

Max response, negative = inhibition, inactive:
COc1ccc(C(=O)N2CCC(C(=O)Nc3cccc(C)c3)CC2)cc1OC 9.36%
O=S1(=O)CC(N2CCSCC2)CN1Cc1cn(Cc2cccc(Cl)c2)nn1 (stereo unspecified) 26.4%
O=C(c1ccco1)N1CCN(Cc2cccc(C(F)(F)F)c2)CC1 19.4%
OCC1OC(n2cnc3c(N4CCCC4)ncnc32)C(O)C1O (stereo unspecified) 10.4%
COC(=O)[C@@]12C[C@@H](CC(=O)N3CCC(c4ccccc4)CC3)C(=O)N(Cc3ccccc3)C1=CCC(C)(C)C2 15.3%
O=C(CN1CCN(S(=O)(=O)c2ccc(F)cc2)CC1)Nc1ccccc1F 0%
COc1cccc(C2=CC(=O)C[C@H](c3ccc(F)cc3)C2)c1OC -8.44%
COc1ccc(NC(=O)N2CCC(Cc3ccccc3)CC2)cc1 -18%
CCc1ccc(-c2nnn(Cc3nc4ccccc4s3)n2)cc1 12.9%
O=c1[nH][nH]c2c1[C@H](c1ccc(Cl)cc1)O[C@H](CCc1ccccc1)C2 -23.3%
Cc1ccc(OCCCC(=O)N2CCOCC2)c(C)c1 4.43%
Cc1ccc(Cc2c(-c3ccccc3)nc3ccc(Cl)cn23)cc1 5.55%
COc1ccc(N2CCN(CCNC(=O)Nc3cc(Cl)ccc3Cl)CC2)cc1 -2.75%
CCc1nc2c(OCc3ccc(Cl)cc3Cl)cccn2c1N(C)C(=O)C(C)C -27.6%
COc1ccccc1NC(=S)N1CCN(C(c2ccccc2)c2ccccc2)CC1 -5.17%
CC(=O)N1CCN(CC(c2ccccc2)c2ccccc2)CC1 18.7%
CN(CC(=O)Nc1ccc(Cl)cc1)CC(=O)Nc1cccc2ccccc12 -3.81%
COc1ccccc1/C=C/C=N/n1c(-c2ccc(Cl)cc2Cl)n[nH]c1=S 13.4%
CC(C)(COC(=O)Nc1ccccc1)COC(=O)Nc1ccccc1 -25.8%
O=C(CCN1CCCO1)N1CCCC(N2CCN(c3cccc(C(F)(F)F)c3)CC2)C1 (stereo unspecified) -5.11%
CCOC(=O)c1cc(-c2sc(NC(=O)c3ccccc3)nc2C)n(-c2ccc(Br)cc2)n1 24%
C=CCC[C@@H](CCCCC)OC(=O)/C=C/[C@@H](O)[C@H](O)C[C@H](O)CC=C 5.67%
CCOC(=O)C1CCN(C(=O)/C=C/c2cc(OC)c(OC)c(OC)c2)CC1 0.0271%
N#Cc1ccc(-c2nc3c(Cl)cc(C(F)(F)F)cn3c2Cc2ccccc2C(F)(F)F)cc1 8.9%
COc1cccc(-c2nc(CS(=O)(=O)CC(=O)NCCc3ccc(OC)c(OC)c3)c(C)o2)c1 1.08%
CCCCc1c(-c2ccc(Cl)cc2)ncn1CCc1ccccc1OC 71.4%
COc1ccc(CN2C(=O)C(CC(=O)NCCN3CCOCC3)CC(C(=O)N(C(C)C)C(C)C)=C2C)cc1 (stereo unspecified) 10.3%
Cc1c(Cl)cccc1NC(=O)NCc1ccc(C)n1C 13.8%
Cc1ccc(NC(=O)COC(=O)CN2CCSC2=O)cc1F 37.5%
CCOCCCNCc1ccc(OCc2ccc(F)cc2)c(OC)c1 13.1%
CC(O)(c1cccc(F)c1)c1nc(-c2ccc3c(c2)OCO3)cs1 (stereo unspecified) -22.4%
COc1ccc(S(=O)(=O)N2CCC(C(=O)NCCC(=O)NCCc3cccc(F)c3)CC2)cc1 9.47%
O=C1NC[C@H](CCCCN2CCN(CCc3ccccc3)C(=O)C2=O)N(CC2CCCCC2)C1=O 2.55%
Clc1ccc(-c2cccc3nccn23)cc1 0%
CC1CN(c2nc(Nc3ccccc3)nc(N)c2[N+](=O)[O-])CC(C)O1 (stereo unspecified) 14.2%
CCOC(=O)C1CCCN(C(=O)c2ccc(N(C)C)cc2)CC1 (stereo unspecified) 22.6%
O=C(NCCOc1ccccc1)N1[C@H]2CC[C@@H]1C=C(c1ccc(F)cc1OCc1ccccc1)C2 56.5%
COc1ccc(NC(=O)CN2C(=O)NC(C)(c3ccccc3)C2=O)cn1 (stereo unspecified) 28.1%
CC(C)C[C@@H]1COc2cc(N3CCC[C@@H]3CO)ccc2S(=O)(=O)N1 18.9%
CCCCCCN1C[C@@H](O)[C@H](n2cc(COC(=O)c3ccccc3)nn2)C[C@@H]1c1ccc(Cl)cc1 3.45%
CCCS(=O)(=O)NC(=O)C1(C)CCCN(C(=O)c2cc(C)on2)C1 (stereo unspecified) 2.9%
Cn1c(-c2ccc(F)cc2)cnc1SCC(=O)NNC(=O)Cc1ccccc1 -14.6%
O=C(NCCN1CCOCC1)C1CCN(S(=O)(=O)c2ccccc2)CC1 31.8%
CC(C)[C@H](NC(=O)OCc1ccccc1)C(=O)OCc1ccccc1 -14.6%
Cc1cccc(C)c1NC(=O)CN1CCN(c2ccc(F)cc2)CC1 -14.3%
CC(=O)c1cccc(-c2cnc3c(NC=O)cc(-c4ccc(N(C)C)cc4)cn23)c1 4.39%
CC(=O)C[C@@H]1OC[C@H](C)N1S(=O)(=O)c1ccc(C)cc1 1.58%
Cc1ccc(-c2cnc(C(O)c3cc(Cl)cc(Cl)c3)[nH]2)cc1 (stereo unspecified) 17.6%
Cc1nc(Nc2ccc3c(c2)OCCO3)c2nnn(Cc3ccccc3Cl)c2n1 -26.4%
CC(C)NC(=O)N1Cc2cc(C(=O)NCC(F)(F)F)nc(-c3cccc(-c4cc5ccccc5o4)c3)c2[C@@H]1CCO 18.7%
Cc1cc(=O)c2ccc(NC(=O)c3ccccc3)cc2[nH]1 13.3%
COc1ccc(OC)c(C(=O)NC2CCCc3c2cnn3-c2cc(C)cc(C)c2)c1 (stereo unspecified) 57.4%
COc1cc(Cn2c3ccc(NC(=O)CC(C)c4ccccc4)cc3c(=O)n2C)ccc1F (stereo unspecified) 0%
CSc1ncccc1C(=O)N1CCCC(Nc2ccc(F)c(F)c2)C1 (stereo unspecified) 1.51%
CCOC(=O)C(=Cc1ccccc1OC)C(=O)OCC -20.5%
CSc1ncnc2c1ncn2CCCNCC(C)c1ccccc1 (stereo unspecified) 1.7%
COC(=O)c1[nH]c2ccccc2c1NC(=O)CN1CCCc2ccccc21 9.03%
CCNC(=O)N1CCCC(C(=O)c2ccc(-c3ccccc3)cc2)C1 (stereo unspecified) 10.6%
C[C@@H]1CCCCO[C@H](CN(C)Cc2ccccc2)[C@@H](C)CN([C@H](C)CO)C(=O)c2cc(NS(=O)(=O)c3ccc(Cl)cc3)ccc2O1 -0.783%
Cc1cc(NC(=O)CSCc2nc(-c3cccc(Cl)c3)oc2C)no1 -28.8%
CCNC(=O)C1(C)CCCN1C(=O)c1ccc(N(C)C)cc1 (stereo unspecified) 6.44%
COc1ccc(S(=O)(=O)N2CCCCC2c2cc(C(=O)NCc3ccc(F)cc3)no2)cc1 (stereo unspecified) 8.77%
Cc1cccc(-c2cnc(C(O)c3cc(C)cc(C)c3)[nH]2)c1 (stereo unspecified) 0%
CCCNC(=O)c1cc(C2CCCCN2S(=O)(=O)c2cn(C)cn2)on1 (stereo unspecified) 0.438%
Cc1ccc(N=Cc2c(O)n(-c3nccs3)c(=O)c3ccccc23)c(C)c1 7.33%
CCOC(=O)C1CCN(C(=O)Nc2ccc(Cl)cc2)CC1 0%
COc1ccc(N2c3ccccc3CN(Cc3ccccc3)[C@@H](C)[C@H]2Cc2ccc(-c3ccccc3)cc2)cc1 9.42%
Cc1ccc(CN2CCN(Cc3cccc(C)n3)CC2CCO)cc1 (stereo unspecified) -24.5%
OC[C@@H]1CN(Cc2cccs2)C[C@H](n2cnc3c(NC4CCCC4)ncnc32)O1 18.9%
CC1Cc2[nH][nH]c(=O)c2C(C2CCCC2)O1 (stereo unspecified) 0%
